Data: PubChem BioAssay (NCATS)
Results filed as inconclusive are left out. Calls of active or inactive are those of the source. The call rests on the fitted dose curve.

target: Nucleoprotein (Lymphocytic choriomeningitis virus (strain Armstrong)) (UniProt P09992); assay: qHTS for Inhibitors of the Functional Ribonucleoprotein Complex (vRNP) of Lymphocytic Choriomeningitis Arenaviruses (LCMV): LCMV Primary Screen - GLuc reporter signal (AID 1347086); conditions: LCMV minigenome vRNP cell assay, Gaussia luciferase reporter; series mostly up to 57.5 µM; activity change, negative = inhibition: at the top concentration; further: nearly all actives have a fitted effect of over 70% in size
On the % scale 0 is the no-effect control and ±100 the full control effect.

Nucleoprotein (Lymphocytic choriomeningitis virus (strain Armstrong)), sequence (P09992 whole entry, looked up): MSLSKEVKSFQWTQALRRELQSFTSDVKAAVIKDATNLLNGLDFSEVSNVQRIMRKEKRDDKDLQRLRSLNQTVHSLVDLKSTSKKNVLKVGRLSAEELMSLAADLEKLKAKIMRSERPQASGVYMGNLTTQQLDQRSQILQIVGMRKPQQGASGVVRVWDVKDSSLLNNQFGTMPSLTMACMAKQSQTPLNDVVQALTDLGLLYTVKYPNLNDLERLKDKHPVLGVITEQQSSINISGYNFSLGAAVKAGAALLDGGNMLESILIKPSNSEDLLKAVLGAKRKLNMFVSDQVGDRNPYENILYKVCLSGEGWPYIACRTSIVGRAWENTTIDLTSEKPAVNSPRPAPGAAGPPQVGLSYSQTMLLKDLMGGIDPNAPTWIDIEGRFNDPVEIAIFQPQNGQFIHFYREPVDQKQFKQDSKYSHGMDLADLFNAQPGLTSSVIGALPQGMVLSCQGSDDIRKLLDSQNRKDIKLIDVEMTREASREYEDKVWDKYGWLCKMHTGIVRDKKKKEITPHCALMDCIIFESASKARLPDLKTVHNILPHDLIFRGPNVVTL

SMILES | activity change, negative = inhibition | Potency
COc1ccccc1N1CCN(CCCCNC(=O)c2ccc(-c3ccc(C(C)=O)cc3)cc2)CC1 | 9.29% (inactive) | –
Cc1c(F)c(N2CCNC(C)C2)cc2c1c(=O)c(C(=O)O)cn2C1CC1 (centres undefined) | 19.4% (inactive) | –
CCN(CC)CCOC(=O)c1ccc(N)cc1 | – | inactive
CCCNC(C)C(=O)Nc1c(C)csc1C(=O)OC (centres undefined) | 6.97% (inactive) | –
N#Cc1ccc(C(c2ccc(C#N)cc2)n2cncn2)cc1 | 1.55% (inactive) | –
O=C(NC(Cc1cc(=O)[nH]c2ccccc12)C(=O)O)c1ccc(Cl)cc1 (centres undefined) | – | inactive
COCCCN1CCC(NC(=O)c2cc(Cl)c(N)c3c2OCC3)CC1 | 2.17% (inactive) | –
CCOC(=O)c1cnc2c(cnn2CC)c1NN=C(C)C | -6.68% (inactive) | –
Cc1cn([C@@H]2O[C@H](CO)[C@@H](O)[C@H]2F)c(=O)[nH]c1=O | 94% (inactive) | –
CC(C)(C(=O)c1cccnc1)c1cccnc1 | 11.5% (inactive) | –
O=C(c1ccco1)N1CCNCC1 | 1.32% (inactive) | –
O=C(NCN1CCOCC1)c1cnccn1 | 18.6% (inactive) | –
COc1cc(C)nc(-n2nc(C)cc2OC)n1 | -0.225% (inactive) | –
O=C(Oc1ccccc1C(=O)O)c1ccccc1O | 14.9% (inactive) | –
CCc1cccc(CC)c1NC(=O)CN(CC(=O)O)CC(=O)O | 16.6% (inactive) | –
CO[C@@]1(NC(=O)CSC[C@@H](N)C(=O)O)C(=O)N2C(C(=O)O)=C(CSc3nnnn3C)CS[C@@H]21 | -0.204% (inactive) | –
CCOc1cc(CC(=O)N[C@@H](CC(C)C)c2ccccc2N2CCCCC2)ccc1C(=O)O | 13% (inactive) | –
C[N+](C)(C)CCOC(N)=O | – | inactive
CC(=O)O[C@]1(C(C)=O)CC[C@H]2[C@@H]3C[C@H](C)C4=CC(=O)CC[C@]4(C)[C@H]3CC[C@@]21C | 27.3% (inactive) | –
COC(=O)c1ccc(O)cc1 | 1.93% (inactive) | –

SMILES | activity change, negative = inhibition | Potency
O=c1[nH]c(=O)n([C@H]2C[C@H](O)[C@@H](CO)O2)cc1I | 45.5% (inactive) | –
CC(=O)OCC(=O)[C@@]1(OC(C)=O)[C@@H](C)C[C@H]2[C@@H]3C[C@H](F)C4=CC(=O)C=C[C@]4(C)[C@@]3(F)[C@@H](O)C[C@@]21C | 11.1% (inactive) | –
CC1(C)OC[C@@H]2O[C@@]3(C(=O)O)OC(C)(C)O[C@H]3[C@@H]2O1 | 5.93% (inactive) | –
CS(=O)(=O)c1ccc([C@@H](O)[C@@H](CO)NC(=O)C(Cl)Cl)cc1 | -23.3% (inactive) | –
COc1ccc(C2CNC(=O)C2)cc1OC1CCCC1 (centres undefined) | – | inactive
CCCCCCCCCCOc1cc2c(=O)c(C(=O)OCC)c[nH]c2cc1OCC | 13.4% [at 5.82 µM] (inactive) | –
O=C(NCCO[N+](=O)[O-])c1cccnc1 | – | inactive
CC(C(=O)O)c1ccc(C(=O)c2ccccc2)s1 (centres undefined) | 5.67% (inactive) | –
COC(=O)c1ccc(NC(C)=O)cc1OC | -9.69% (inactive) | –
COc1cc(C(=O)OC(COCCC(C)C)CN2CCOCC2)cc(OC)c1OC (centres undefined) | -20.7% (inactive) | –
c1ccc2sc(SSc3nc4ccccc4s3)nc2c1 | 1.36% [at 24.7 µM] (inactive) | –
CC(=O)Oc1cc(C(C)C)c(OCCN(C)C)cc1C | – | inactive
O=c1[nH]cnc2nc[nH]c12 | 16.3% (inactive) | –
Nc1ncnc2c1ncn2[C@@H]1O[C@H](COP(=O)(O)O)[C@@H](O)[C@H]1O | 8.86% (inactive) | –
CC(=O)OCC(COC(C)=O)OC(C)=O | -4.3% (inactive) | –
Cc1c(NC(=O)c2cccnc2)c(=O)n(-c2ccccc2)n1C | 8.78% (inactive) | –
Cc1cc(C)c(NC(=O)CN(CC(=O)O)CC(=O)O)c(C)c1Br | 21.2% (inactive) | –
O=C(O)[C@@H]1[C@H]2C[C@H]3c4[nH]c5ccccc5c4CCN3C[C@@H]2CC[C@@H]1O | 4.46% (inactive) | –
C[C@@H]1CCC[C@H](C)N1 | 4.08% (inactive) | –
